The source made the active and inactive calls. The calls were made as follows: active = hit-call score of the fitted dose curve at least 0.9, where 1 is the maximum; inactive = score below 0.9.
biological target: human Src Tyrosine Kinase, SRC (gene 6714) (UniProt P12931); assay: ERF_FR_ENZ_hSRC: Eurofins (ERF) Enzymatic Radiometric [Km ATP] KinaseProfiler LeadHunter Assay for human Src Tyrosine Kinase
Method: ERF_FR_ENZ_hSRC is a biochemical, single-readout assay that uses extracted gene-proteins in a cell-free assay. Measurements were taken 0.16 hour after chemical dosing in a 96-well plate. See Src Human TK Kinase Enzymatic LANCE Assay [Km ATP], Cerep.ERF_FR_ENZ_hSRC is an assay component calculated from the ERF_FR_ENZ_hSRC assay. It is designed to measure enzyme activity using a type of enzyme reporter as detected by fluorescence intensity with LANCE technology.Data from the assay component ERF_FR_ENZ_hSRC was analyzed at the assay endpoint, ERF_FR_ENZ_hSRC, in the positive analysis fitting direction relative to DMSO as the negative control and baseline of activity. Using a type of enzyme reporter, loss-of-signal activity can be used to understand changes in enzymatic activity as they relate to gene SRC. To generalize the intended target to other relatable targets, this assay endpoint is annotated to the kinase intended target family, where the subfamily is non-receptor tyrosine kinase.
c-Src (h) is incubated with 8 mM MOPS pH 7.0, 0.2 mM EDTA, 250 uM […] (Cdc2 peptide), 10 mM MgAcetate and [gamma-33P]-ATP (specific activity and concentration as required). The reaction is initiated by the addition of the Mg/ATP mix. After incubation for 40 minutes at room temperature, the reaction is stopped by the addition of phosphoric acid to a concentration of 0.5%. […]

human Src Tyrosine Kinase, SRC (gene 6714), sequence (P12931 whole entry, looked up): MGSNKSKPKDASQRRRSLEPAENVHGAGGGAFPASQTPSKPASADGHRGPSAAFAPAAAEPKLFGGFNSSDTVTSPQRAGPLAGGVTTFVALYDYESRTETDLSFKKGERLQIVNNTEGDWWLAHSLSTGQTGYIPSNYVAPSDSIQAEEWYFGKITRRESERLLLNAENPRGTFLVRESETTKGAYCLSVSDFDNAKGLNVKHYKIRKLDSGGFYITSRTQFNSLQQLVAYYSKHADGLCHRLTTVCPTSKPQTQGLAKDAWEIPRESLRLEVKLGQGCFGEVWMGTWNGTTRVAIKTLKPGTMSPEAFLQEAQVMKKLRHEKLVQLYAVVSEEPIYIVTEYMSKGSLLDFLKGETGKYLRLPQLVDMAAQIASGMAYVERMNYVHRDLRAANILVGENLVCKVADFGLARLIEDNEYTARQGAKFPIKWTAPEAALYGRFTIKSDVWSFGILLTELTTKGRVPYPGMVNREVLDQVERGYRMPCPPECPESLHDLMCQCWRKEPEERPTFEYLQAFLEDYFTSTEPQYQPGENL

Question: How did the outcome turn out when `O=C(/C=C/c1ccc(O)cc1)CC(=O)/C=C/c1ccc(O)cc1` was run?
Answer: Its outcome is “inactive”.

— PubChem BioAssay AID2284108 (EPA ToxCast)
